{
  "source": "PubChem BioAssay (NCI)",
  "note": "This is part of a sample that, as a whole, favours compounds with a hit. Of some 83,000 tested, about 20% had one in any assay.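 For each line, cells grew in 96-well plates with the test compound present at a single concentration for 48 hours.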 A number with no mark means an inactive call. The source made the active and inactive calls.",
  "data": [
    {"system": "OVCAR-5 ovarian", "assay": "NCI-60 one-dose screen, 48 h (100 = growth as untreated, 0 = no growth, -100 = all killed)", "conditions": "10 µM unless noted", "description": "Growth inhibition of the OVCAR-5 human tumor cell line is measured as a screen for anti-cancer activity. Cells are grown in 96 well plates and exposed to the test compound for 48 hours. Compounds are tested at a single concentration, which is 10^-5 M for most compounds. The reported endpoint is percent growth (GI% or GIPRCNT), where numbers from 0 - 100% represent growth inhibition, and numbers from -100% - 0 represent cell death. For example, a value of 40 represents 60% growth inhibition. A value of 0 means no net growth occurred over the course of the experiment. A value of -40 indicates 40% of cells at the beginning of the experiment died by the end of the experiment. A value of -100 means all cells are dead at the end of the experiment.\nNCI-60 Human Tumor Cell Lines Screen was performed using the standard one-dose NCI protocol, which is described in more detail at https://dtp.cancer.gov/discovery_development/nci-60/default.htm.\nCompounds with GIPRCNT values below 10 were considered active. Activity score was based on GIPRCNT using the following formula: […]\nScore is 0 for GIPRCNT values of 100 or above, 50 for GIPRCNT values of 0, and 100 for GIPRCNT values of -100.", "values": [
      {"smiles": "COc1ccc(C(=O)/C=C/c2cccnc2)cc1S(N)(=O)=O", "growth": "77.2%"},
      {"smiles": "O=C1Nc2ccc([N+](=O)[O-])cc2C1=Nc1ccccc1", "growth": "103%"},
      {"smiles": "CC1CCCCN1CCCNC(=O)N/C(N)=N/c1nc2ccccc2s1", "note": "(stereo not given)", "growth": "38.2%"},
      {"smiles": "C/C(=N\\N=C\\c1cc([N+](=O)[O-])ccc1Cl)c1ccc2c(c1)Nc1ccccc1S2", "growth": "69.4%"},
      {"smiles": "O=C(N1c2ccccc2Sc2ccccc21)n1ccc2cccnc21", "growth": "98.5%"},
      {"smiles": "CN(C)c1ccnc(CNCCSC2(c3ccc(C(F)(F)F)cc3)c3ccccc3C=Cc3ccccc32)c1", "growth": "1.89% (active)"},
      {"smiles": "COc1ccc(C(SCCNCc2cc(N(C)C)ccn2)(c2ccccc2)c2ccccc2)cc1", "growth": "-13.8% (active)"},
      {"smiles": "Cc1ccc(C(=O)CSc2nc3ccc(C)cc3c(=O)n2-c2ccc(F)cc2)cc1", "growth": "84.8%"},
      {"smiles": "CCOC(=O)COc1c(OC)c(OC)cc2oc(-c3cccc(C(=O)Nc4ccc(Cl)cc4)c3)cc(=O)c12", "growth": "81.4%"},
      {"smiles": "C[C@H](Nc1nc(NCCc2ccccc2)nc2ccccc12)c1ccccc1", "growth": "-92.2% (active)"},
      {"smiles": "Nc1nnc(-c2c[nH]c3ncc(Br)cc23)c(-c2c[nH]c3ccc(F)cc23)n1", "growth": "48.6%"},
      {"smiles": "CC(=O)c1c(N)c(C#N)cn1-c1ccc(Cl)cc1Cl", "growth": "100%"},
      {"smiles": "COC(=O)/C=C/c1cccc2c1C(=O)NC(C)(c1cc3cc4ccccc4cc3oc1=O)N2", "note": "(stereo not given)", "growth": "63.3%"},
      {"smiles": "O=C(/C=C/Nc1ccc2oc(=O)ccc2c1)c1cc2cc(Br)ccc2oc1=O", "growth": "108%"},
      {"smiles": "Brc1ccc(N/N=C/c2c[nH]c3ccc(Br)cc23)nc1", "growth": "-25.8% (active)"},
      {"smiles": "CC1=C(C(=O)c2ccccc2)C(c2cccc3ccccc23)n2c(nc3ccccc32)N1", "note": "(stereo not given)", "growth": "68.4%"},
      {"smiles": "COc1cc2nc(SCc3ccccc3)n(-c3ccc(Cl)cc3)c(=O)c2cc1OC", "growth": "34.3%"},
      {"smiles": "Cc1ccc(/C=C/c2n(Cc3ccc4ccccc4c3)c3ccccc3[n+]2Cc2ccc3ccccc3c2)cc1", "growth": "-94% (active)"},
      {"smiles": "COc1cc2oc(-c3cccc(C(=O)Nc4ccc(Cl)cc4)c3)cc(=O)c2c(OCC(=O)N[C@@H](Cc2ccccc2)C(=O)O)c1OC", "growth": "101%"},
      {"smiles": "C=C1CCC2C3(C)COC(c4cc(F)cc(F)c4)OC3CCC2(C)C1CC(O)C1=CCOC1=O", "note": "(stereo not given)", "growth": "87%"},
      {"smiles": "CCCCCCn1c(O)c(N=Nc2nc(-c3cc4ccccc4oc3=O)cs2)c2ccccc21", "growth": "-53.2% (active)"},
      {"smiles": "CN1CCc2c(sc3ncnc(N/N=C/c4ccc(Cl)cc4Cl)c23)C1", "growth": "-18.6% (active)"},
      {"smiles": "COCOc1ccc2c(=O)c(C)c(C(=O)N[C@@H](Cc3ccccc3)C(O)C(=O)NCCc3ccc(OC)cc3)oc2c1", "note": "(stereo not given in full)", "growth": "116%"},
      {"smiles": "O=C1c2c(c3c4cc(F)ccc4oc3c3[nH]c4ccc(Br)cc4c23)C(=O)N1O", "growth": "108%"},
      {"smiles": "COc1cc2oc(-c3cccc(C(=O)Nc4ccc(Cl)cc4)c3)cc(=O)c2c(OCCNC(=O)[C@H](CCC(=O)OC(C)(C)C)NC(=O)OC(C)(C)C)c1OC", "growth": "107%"},
      {"smiles": "COc1ccc2c(c1)c(/C=N/Nc1ccc3ccccc3n1)cn2C", "growth": "7.2% (active)"},
      {"smiles": "N/C(=N\\c1nc2ccccc2s1)NC(=O)Nc1c(Cl)cccc1Cl", "growth": "49.3%"},
      {"smiles": "COc1ccc2[nH]cc(-c3cc(N)n4nc(-c5cn(C)c6ccccc56)cc4n3)c2c1", "growth": "-85.9% (active)"},
      {"smiles": "C=C1CC[C@@H]2[C@]3(C)COC(c4cn(-c5ccccc5)nc4-c4cccc([N+](=O)[O-])c4)O[C@@H]3CC[C@@]2(C)[C@@H]1C/C=C1/C(=O)OC[C@H]1O", "note": "(stereo not given in full)", "growth": "-24.1% (active)"},
      {"smiles": "Nc1n[nH]c2cccc(C#Cc3cccc(NC(=O)c4cccc(Cl)c4)c3)c12", "growth": "53.2%"},
      {"smiles": "COc1c(F)ccc(C(=O)Nc2ccc3nc(NC(=O)C4CCCN(S(=O)(=O)C5CC5)C4)sc3c2)c1F", "note": "(stereo not given)", "growth": "77.4%"},
      {"smiles": "CC(=O)OC[C@@]1(C)C2CC[C@]3(C)C(CC=C4C5CC(C)(C)CC[C@]5(C(=O)Nc5ccc(C)cc5)CC[C@]43C)[C@@]2(C)C[C@@H](OC(C)=O)[C@@H]1OC(C)=O", "note": "(stereo not given in full)", "growth": "95.2%"},
      {"smiles": "COc1cc(CNC(=O)/C=C/c2ccc3c(c2)OCO3)ccc1OCc1cn(-c2cccc(C(F)(F)F)c2)nn1", "growth": "36.6%"},
      {"smiles": "Cc1cc(=O)oc2cc(OCCOc3ccc(/C=C/C(=O)Nc4ccccc4N)cc3)ccc12", "growth": "39.2%"},
      {"smiles": "COc1cc(/C=C2\\C(=N)N=C(SCc3nc4ccccc4[nH]3)NC2=O)ccc1O", "growth": "109%"},
      {"smiles": "O=C(CN1C(=O)/C(=C/c2ccccc2Cl)SC1=S)N1CCOCC1", "growth": "98.3%"},
      {"smiles": "O=C(COc1ccc(NC(=O)Nc2ccccc2)cc1)N=Nc1c(O)[nH]c2ccc([N+](=O)[O-])cc12", "growth": "61.2%"},
      {"smiles": "C/C(=N\\Nc1ccc(S(N)(=O)=O)cc1)c1ccc(N=Nc2c(Nc3ccccc3)[nH][nH]c2=O)cc1", "growth": "58.3%"},
      {"smiles": "COc1cc(-c2ccc(/C=N/NC(=O)c3[nH]c4ccc(Br)cc4c3-c3ccccc3)o2)cc(OC)c1OC", "growth": "99.6%"},
      {"smiles": "CCCCCCCCOc1cccc(S(=O)(=O)Nc2ccc(C)cc2C(=O)O)c1", "growth": "114%"}
    ]}
  ]
}
